Reference: PubChem BioAssay AID1376 (SRMLSC, 2008)
Screen size: about 220,000 compounds; about 530 (0.24%) were called active. Cut-off read from the data, not from the text of the source: active = inhibition above about 13%; inconclusive = no clear call, values can overlap the other calls; inactive = below that. The sample as a whole holds a higher share of actives than the screen did. Entries with a potency or affinity are not part of this list.

The compounds below were run against Bifunctional protein GlmU (Mycobacterium tuberculosis (strain ATCC 25618 / H37Rv)) (UniProt P9WMN3) (assay: inhibition of mycobacterial GlmU enzyme – biochemical, glucosamine-1-phosphate acetyltransferase (AID 1376;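 note: 0% = complete reaction with vehicle and 100% = reaction without substrate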)). Details: M. tuberculosis GlmU acetyltransferase enzyme assay; stronger effect = higher value;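 tested at 30 µM in the primary screen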.
Sequence of Bifunctional protein GlmU (Mycobacterium tuberculosis (strain ATCC 25618 / H37Rv)) (P9WMN3 whole entry, looked up): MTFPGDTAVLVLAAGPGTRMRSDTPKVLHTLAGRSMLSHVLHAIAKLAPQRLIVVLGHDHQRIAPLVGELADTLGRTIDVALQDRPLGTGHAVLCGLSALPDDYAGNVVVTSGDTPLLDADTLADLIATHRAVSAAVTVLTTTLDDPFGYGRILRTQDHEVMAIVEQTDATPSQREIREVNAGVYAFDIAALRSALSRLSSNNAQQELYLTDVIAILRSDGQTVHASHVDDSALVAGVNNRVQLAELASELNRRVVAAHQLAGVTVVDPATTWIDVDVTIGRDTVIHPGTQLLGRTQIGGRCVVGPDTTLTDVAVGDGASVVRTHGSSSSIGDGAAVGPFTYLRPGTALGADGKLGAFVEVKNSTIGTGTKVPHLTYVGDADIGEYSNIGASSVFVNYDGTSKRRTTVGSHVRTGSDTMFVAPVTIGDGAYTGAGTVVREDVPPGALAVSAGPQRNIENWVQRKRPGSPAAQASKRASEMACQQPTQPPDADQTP

Compound | inhibition
S=c1[nH]nc(COc2ccc(Cl)cc2)o1 | 13.3% (active)
COC(=O)c1ccccc1CCC(C)=O | -1.25% (inactive)
CCOC(=O)CSC1=C(C#N)C(c2ccccc2OCC)C(C(=O)OCC)C(=O)N1 (stereo not drawn) | 13.2% (active)
CCc1sc(-c2ccccc2)nc1C(=O)OC | -3.08% (inactive)
Cc1ccc2nsnc2c1S(=O)(=O)N1CCN(CCc2ccccc2)CC1 | -1.69% (inactive)
O=C(O)Cn1cc(/C=c2/sc3nc4ccccc4n3c2=O)c2ccccc21 | -3.15% (inactive)
CCOc1ccc(/C=C2\SC(=S)NC2=O)cc1OC | 0.99% (inactive)
CC(CCc1ccccc1)NC(=O)C1CCCN(c2nnc(-n3cccc3)s2)C1 (stereo not drawn) | 7.96% (inactive)
Cc1ccc(NC(=O)CN(C)C(=O)c2ccc(S(=O)(=O)N(C)c3ccccc3)cc2)cc1 | 2.55% (inactive)
Cc1nc2c(c(=O)[nH]1)C(c1ccccc1Cl)c1c(c3ccccc3oc1=O)O2 (stereo not drawn) | 2.13% (inactive)
O=c1c2ccccc2n(Cc2ccccc2F)c(=O)n1Cc1ccccc1F | 4.63% (inactive)
CCOC(=O)c1ccc(NC(=S)N2CCC(C(N)=O)CC2)cc1 | 6.36% (inactive)
O=C(Nc1ccc(Cl)cc1C(=O)O)c1ccc2c(c1)C(=O)N(Cc1ccco1)C2=O | 13.9% (active)
CCC(C)(NC(=O)c1ccccn1)C(=O)NC1CCCC1 (stereo not drawn) | -1.49% (inactive)
Cc1cc(/C=N/Nc2ccc([N+](=O)[O-])cn2)c(C)n1-c1ccc(C(=O)O)cc1 | 18.4% (active)
O=C(CSc1nc2ccccc2[nH]1)Nc1ccc(F)cc1 | -1.92% (inactive)
Cc1cc(C)n(-c2ccc(Oc3ccccc3)c(S(=O)(=O)O)c2)n1 | 12.6% (inactive)
CC(C)C(=O)N1N=C2CCCCC2C1(O)C(F)(F)F (stereo not drawn) | -2.41% (inactive)
CCC(=O)Nc1c(C)cc(C)cc1Cl | 2.67% (inactive)
COC(=O)N/N=C/c1c(C)nn(-c2cccc(Cl)c2)c1Cl | -2.28% (inactive)
Cc1ccc(C=C2C(=O)c3ccccc3C2=O)o1 | 2.45% (inactive)

Compound | inhibition
O=c1cc(O)c2ccc(O)cc2o1 | 4.26% (inactive)
O=C(CN1CCN(Cc2ccccc2)CC1)N/N=C/c1cccnc1 | 1.02% (inactive)
CCOc1ccc(NC(=O)Nc2cc(C(C)C)ccc2C)cc1 | 14.6% (active)
Oc1cccc(/C=N/N(Cc2ccccc2)c2ccccc2)c1 | -0.56% (inactive)
Cc1c(C(=O)NCc2cccnc2)sc2ncn(CC(=O)N3CCCCC3C)c(=O)c12 (stereo not drawn) | -7.32% (inactive)
COc1ccc(CN2C(=O)NC(=O)/C(=C/c3ccc([N+](=O)[O-])o3)C2=O)cc1 | 19.9% (active)
COc1ccc(CNC(=O)c2cnn3c(C(F)F)cc(C)nc23)cc1 | 14.5% (active)
COc1ccc(-c2noc3c2-c2nc(-c4ccc(C)cc4)sc2CC3)cc1 | 6.62% (inactive)
Cc1cc2ccccc2c(=O)n1CC(=O)NCC(=O)N1CCN(c2ccccc2F)CC1 | -1.95% (inactive)
COc1cc(O)c(C(CCN2CCCC2)c2cc(OC)c(OC)c(OC)c2)c(OC)c1 (stereo not drawn) | 1.11% (inactive)
Cc1ccc(NC(=O)N2CCC(NC(=O)C(C)(C)C)CC2)cc1 | 2.86% (inactive)
CCC1(C)Cc2c(C#N)c(N)n(-c3ccccc3)c(=O)c2CO1 (stereo not drawn) | 13.3% (active)
Cc1cc(C)nc(NN=C2CCCC2)n1 | -4.71% (inactive)
O=C1C=C(N2CCOCC2)C2(CCCCC2)O1 | -4.46% (inactive)
O=C(OCC(=O)c1ccc[nH]1)c1ccc(S(=O)(=O)N2CCCCCC2)cc1 | -6.95% (inactive)
COC(=O)c1c(NC(=O)C2COc3ccccc3O2)sc2c1CCN(C(C)=O)C2 (stereo not drawn) | 2.68% (inactive)
Cc1cccc(Oc2ccc(NC(=O)c3ccccc3C(=O)O)cc2)c1 | 1.43% (inactive)
COc1cccc(N2[C@@H](CC(=O)O)c3cc(C(F)(F)F)ccc3S2(=O)=O)c1 | 7.93% (inactive)
Cn1nnc(CC[N+](C)(C)C)n1 | -0.54% (inactive)
CCCCCCCCCCCC1=C(O)C(=O)C=C(O)C1=O | 1.77% (inactive)
NC(=O)[C@H]1CC2(CC(c3cccc(NC(=O)CC(c4ccccc4)c4ccccc4)c3)=NO2)CN1C(=O)CC(c1ccccc1)c1ccccc1 (stereo partly drawn) | 2.76% (inactive)

Compound | inhibition
CC(=O)Nc1ccc(S(=O)(=O)Nc2nc3ccc(C)cc3s2)cc1 | 13.2% (active)
COc1cc(NC(=O)c2cc3nc(-c4ccccc4)cc(-c4ccccc4)n3n2)cc(OC)c1OC | -2.98% (inactive)
CC1=CC(=Nc2c(C)n(C)n(-c3ccccc3)c2=O)C=C(C)C1=O | -6.33% (inactive)
COc1ccccc1C1=NN(C2=NN=C(N)Cc3ncnn32)C(O)(C(F)(F)F)C1 (stereo not drawn) | -7.53% (inactive)
O=C(CSc1nc2ccccc2s1)CSc1nc2ccccc2s1 | -0.56% (inactive)
O=C1NC(=O)N(c2ccc3c(c2)OCO3)C(=O)/C1=C\c1ccc(-c2ccccc2C(=O)O)o1 | 9.19% (inactive)
O=C(O)CCCCC1SCC2NC(=O)NC21 (stereo not drawn) | -2% (inactive)
O=C(c1ccccc1)N1CCN(Cc2c[nH]c3ccccc23)CC1 | -4.61% (inactive)
CCOC(=O)c1cnc(SCC(=O)c2ccc3c(c2)OCCO3)nc1N | -5.31% (inactive)
Cc1ccc(N/C=C/C(=O)c2cccs2)cc1C | -3.05% (inactive)
CC1CC(C)CN(C(=O)Cn2c(=O)n(CCCCC(=O)NCc3ccco3)c(=O)c3ccccc32)C1 (stereo not drawn) | 4.18% (inactive)
N#C/C(=C/c1cccn1-c1cccc(C(=O)O)c1)c1ccc(Cl)cc1 | 7.87% (inactive)
CCOc1cc(/C=C2/C(=O)ON=C2C)ccc1OCc1ccccc1F | -0.49% (inactive)
O=c1[nH]c(CSc2ncc(C(F)(F)F)cc2Cl)nc2cc(C(F)(F)F)ccc12 | -1.09% (inactive)
O=C(CCN1CCN(c2ccccc2)CC1)Nc1ccc(Cl)cc1 | 7.38% (inactive)
O=C(O)c1ccc2c(c1)C(=O)/C(=C/c1ccccc1)C2=O | 18.9% (inactive)
O=S(=O)(O)c1cccc(N=Nc2c(O)ccc3ccccc23)c1 | 3.89% (inactive)
CC(C)Cc1nnc(NC(=O)c2cc(-c3ccccc3)nc3ccccc23)s1 | 0.66% (inactive)
CN1CCN(C2=C(Cl)C(=O)N(Cc3ccccc3)C2=O)CC1 | -1.86% (inactive)
CC(=O)c1ccc(NC(=S)NC(=O)c2c(Cl)c(C)nn2C)cc1 | 5.85% (inactive)
COC(=O)c1ccc2c(=O)sc(N3CCC(C(N)=O)CC3)nc2c1 | -0.93% (inactive)
